This assay has as its system CSNK1D. Particulars: concentration: 1 μM, replicates: in singlicate; n = 1.
With `CN(c1ccc(NC(=O)Nc2cc(C(F)(F)F)ccc2F)cc1)c1ccnc(Nc2ccc(S(N)(=O)=O)cc2)n1` [GW809893], the “%Inh” value is on record as 0%.

For the compound `Cc1cccc(NC(=O)Nc2ccc(Oc3ncnc4ccn(C)c34)cc2)c1`, the “%Inh” value is 0%.

For the compound `Cl.c1ccc(-c2ccc3c(Nc4ccc5[nH]ccc5c4)ccnc3c2)nc1` [GW440138], the “%Inh” value was 13%.

On to `CN1CCN(CCCNc2nccc(-c3c(-c4ccc(F)cc4)nn4cc(C(F)(F)F)ccc34)n2)CC1` [GW621581], for which the “%Inh” value is 90.6%.

Consider `C[C@@H](Oc1cc(-n2cnc3cc(-c4ccnc(NCCS(C)(=O)=O)c4)ccc32)sc1C(N)=O)c1ccccc1Cl` [GSK907232], for which the “%Inh” value is on record as 0%.

With `Cc1cccc(Nc2nc(N[C@H]3CCNC3)ncc2C(N)=O)c1.Cl` [GSK2197149], the “%Inh” value turned out to be 67%.

With `CCc1ccc(-c2ccc3c(c2)-c2c(cnn2C)S(=O)(=O)N3C)cc1`, the “%Inh” value was 0%.

In the case of `COc1cc(Nc2ncc3c(C)nc(-c4cc5ccccc5[nH]4)n3n2)cc(OC)c1OC` [GW869516], the “%Inh” value is 0%.

Consider `Cc1ccc(S(=O)(=O)Nc2ccc(Nc3nccc(Nc4cccc5[nH]ncc45)n3)cc2)cc1` [GSK581271], for which the “%Inh” value was determined as 46%.

In the case of `COc1ccc(Nc2nccc(NCCNC(=O)c3cc4ccccc4s3)n2)cc1` [GSK1379896], the “%Inh” value came out at 8%.

`CN1CCN(Cc2cccc(-c3ccc4c(Nc5ccc(Oc6ccccc6)cc5)ccnc4c3)c2)CC1` [GW578342]: the “%Inh” value is listed as 0%.

Turning to `COc1ccc(Nc2nccc(N3CCC(NC(=O)Nc4cccc(OC)c4)C3)n2)cc1` (centres unmarked) [GSK1379742], the “%Inh” value turned out to be 1%.

As to `O=C(Nc1n[nH]c2cc(-c3ccoc3)ccc12)C1CC1` [SB-738481], the “%Inh” value was determined as 2%.

With `Nc1ncnc2c1nc(-c1ccccc1)n2-c1ccccc1` [SKF-97293], the “%Inh” value is listed as 10%.

In the case of `COc1ccc(CNC(=O)NC2CCN(c3ccnc(Nc4ccc(F)cc4)n3)CC2)cc1` [GSK1379788], the “%Inh” value is listed as 42%.

On to `Cc1occc1-c1ncc(OC[C@@H](N)Cc2c[nH]c3ccccc23)cc1-c1ccc2[nH]nc(C)c2c1.O=C(O)C(F)(F)F` [GSK682037], for which the “%Inh” value is 97.8%.

For the compound `c1ccc(-c2n[nH]cc2Nc2ccnc3ccccc23)nc1` [GW694077], the “%Inh” value is listed as 55%.

`O=C(Nc1cccc(-c2nn3ncccc3c2-c2ccnc(Nc3ccccc3)n2)c1)c1c(F)cccc1F` [GSK198271]: the “%Inh” value is recorded as 20%.

For `Nc1n[nH]c2cnc(-c3ccccc3)cc12` [SB-642124], the “%Inh” value came to 12%.

In the case of `CC(=O)Nc1nc2cnc(Nc3cc(NC(=O)c4cccc(C5(C#N)CC5)c4Cl)ccc3C)nc2s1`, the “%Inh” value is recorded as 0%.

For `O=C(Nc1n[nH]c2nc(-c3ccc(O)cc3)ccc12)C1CC1` [SB-710363], the “%Inh” value came to 0%.

Consider `Cn1cc(-c2[nH]c3cc(NC(=O)[C@H](N)C4CCCCC4)cc4c3c2C=NNC4=O)cn1`, for which the “%Inh” value was found to be 14%.

With `O=C(Nc1cccc(-c2nn3ccccc3c2-c2ccnc(Nc3cccc(F)c3)n2)c1)c1c(F)ccc(F)c1Cl` [GSK357952], the “%Inh” value came to 0%.

Take `O=C(Nc1ccccc1F)NC1CCN(c2ccnc(Nc3ccc(F)cc3)n2)CC1` [GSK1379800]: the “%Inh” value was found to be 54%.

As to `CSc1cccc2c(-c3ccncn3)c(-c3ccc(F)cc3)nn12` [GW514786], the “%Inh” value stood at 84%.

`COc1ccc(-c2coc3ccc(-c4nnc(SCc5ccc(OC)c(C(F)(F)F)c5)o4)cc23)cc1`: the “%Inh” value is listed as 0%.

Values taken from article PMC5540273 (PLoS ONE, 2017).
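Also: KINOMEscan kinase panel screen.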
